Experimental data taken from PubChem BioAssay.
Several values for one entry are separate records, joined by “and”; a condition that tells them apart may be missing. Equal values may be shown once. The source holds several records for some structures; these can differ, active in one and inactive in another. Activity calls are given as the source filed them. No stated cut-off is given here; in the data, active means fold change permeability below about 0.7 or above about 1.3; inactive means in between.

Assay: compounds altering in vitro BBB leakiness – cell-based, FITC-avidin fluorescence, HTS, primary screen (AID 1963498); further: test concentration not given here
Settings: brain endothelial barrier, actives lie on both sides

Fold change permeability, inactive:
CCNCc1nc2c(N)nc3ccccc3c2n1CC(C)(C)O 1.1
Cc1ccc(-n2sc(=O)n(Cc3ccc(F)cc3)c2=O)cc1 1.1
NC/C=C/C(=O)O 0.8
O=[N+]([O-])c1cccc2cn[nH]c12 1
COc1cccc(OC)c1OCCNCC1CSc2ccccc2O1 (stereo not drawn) 1.1
O=c1cc(-c2ccc(O)cc2)oc2cc(O)cc(O)c12 1.2
CC(N=C(NC#N)Nc1ccncc1)C(C)(C)C (stereo not drawn) 0.9
O=C(CCNNC(=O)c1ccncc1)NCc1ccccc1 0.8
CC(C)C[C@H](C(=O)O)c1cc(-c2ccc(C(F)(F)F)cc2)cc(-c2ccc(C(F)(F)F)cc2)c1 0.9
CC(C)c1cc(/C=C(\C#N)C(=O)NCCCc2ccccc2)cc(C(C)C)c1O 0.8
C=C1C[C@H]2[C@@H]3CCC4=CC(=O)CC[C@@H]4[C@H]3CC[C@]2(C)[C@@]1(OC(C)=O)C(C)=O 1.1
Cc1nc(C(=O)N2CCC[C@H]2Cc2nnc(-c3ccccc3)o2)c(-c2ccccc2F)s1 1
Cc1nnc(SCC2=C(C(=O)O)N3C(=O)[C@@H](NC(=O)Cn4cnnn4)[C@H]3SC2)s1 0.9
O=C(c1ccc2c(c1)OCCO2)N1CCCCC1 1.2
CC(=O)c1ccc(S(=O)(=O)NC(=O)NC2CCCCC2)cc1 1.1

Fold change permeability, active:
COc1ccc(C2(CNC(=O)c3ccc(NC(=O)c4ccco4)cc3)CCOCC2)cc1 0.7
CCN(c1nc(N)c(C(=O)N=C(N)N)nc1Cl)C(C)C 1.4
NS(=O)(=O)C#Cc1ccccc1 1.8
Cc1ccc(C(=O)Nc2sc(Nc3ccccc3)nc2C(N)=O)cc1 1.3
Cc1ccc(S(=O)(=O)N[C@@H](Cc2ccccc2)C(=O)CCl)cc1 1.8
NC(N)=S 1.3
O=c1[nH]c2ccccc2n1CCN1CCN(c2cccc(C(F)(F)F)c2)CC1 1.5

Fold change permeability, […] (inactive) and 1.8 (active):
CC(C)NC[C@H](O)c1ccc(O)c(O)c1
